# PubChem BioAssay AID361 (National Center for Advancing Translational Sciences (NCATS), 2006)
# Among all 51,000 compounds or so, about 600 (1.2%) were called active. Not shown: some 2% with an inconclusive outcome. No stated cut-off is given here; in the data, active means potency below about 11 µM; inconclusive means mostly about 12 µM to 25 µM; inactive means weaker than that;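 the screen sought inhibitors and activators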. The list comes from a sample in which actives are over-represented; it also holds similar structures and randomly drawn compounds.
# Tested on: pyruvate kinase (Bacillus stearothermophilus)
# Test: Pyruvate Kinase
# Conditions: purified pyruvate kinase, luminescence ATP production; ribose 5-phosphate activator present at AC10
# Method: Pyruvate kinase (partially purified from Bacillus stearothermophilus) was assayed for its ability to generate ATP from ADP using phosphoenolpyruvate (PEP) as a substrate. ATP generation was detected in a coupled reaction by luciferase-mediated luminescence, an ATP-dependent process. Pyruvate kinase substrates, PEP and ADP, were present in the assay at Km and […]-fold below Km respectively. The enzyme was assayed at an intermediate level of activity to screen for inhibitors and activators. In addition, ribose 5 phosphate, a positive modulator of pyruvate kinase, was included in the assay at AC10 in order to identify possible potentiators.
# NCGC Assay Protocol Summary:
# Three uL of substrate mix (final concentration, 50 mM imidazole pH 7.2, 50 mM KCl, 7 mM MgCl2, 2 mM PEP, 0.1 mM ADP, 0.7 nM ribose 5 phosphate, 0.01% Tween 20, 0.05% BSA) was dispensed into 1536 well plates. 23 nL of compound were delivered by a pin tool and 1 uL of enzyme mix (final concentration, 10 nM pyruvate kinase, 50 mM imidazole pH 7.2, 0.05% BSA) was added. After centrifugation at 1000 rpm for less than a minute, plates were incubated at room temperature for 2 hours. Three uL of detection and kinase stop mix (PKLight, Cambrex) was added, the plates centrifuged, and luminescence read by a ViewLux (Perkin Elmer) at 5 second exposure/plate. Data were normalized to the controls for AC100 stimulation (5 uM ribose 5 phosphate) and to AC100 inhibition (110 uM luteolin).
# Potency means the concentration at half of the fitted maximal effect.
row,SMILES,Potency
1,CCc1ccc2oc(-c3ccc(N)cc3)nc2c1,2.06 µM (active)
2,CCOc1nc(-c2ccc(OC)cc2)ccc1-c1noc(-c2cc(OC)c(OC)c(OC)c2)n1,> 57 µM (inactive)
3,O=C(NCc1cn2ccsc2n1)Nc1ccc(Cl)cc1,> 57 µM (inactive)
4,CN(c1nc2ccccc2n2c(-c3ccco3)nnc12)S(=O)(=O)c1ccccc1,> 57 µM (inactive)
5,CN1CCN(S(=O)(=O)c2ccc(NC(=O)c3ccco3)cc2)CC1,> 57 µM (inactive)
6,O=c1[nH]c(=O)n(Cc2ccco2)c2c1C(C(F)(F)F)(C(F)(F)F)N=C(c1ccco1)N2,> 25.6 µM (inactive)
7,O=C(CSc1nnc(-c2cccs2)n1-c1ccccc1)N1CCN(C(=O)c2ccco2)CC1,> 57 µM (inactive)
8,CC(C)(C)NC(=O)NC(=O)COC(=O)Cn1c(C(F)(F)F)nc2ccccc21,> 57 µM (inactive)
9,O=C(O)CCCC(=O)Nc1ccccc1-n1ccnc1,> 57 µM (inactive)
10,COc1ccc(N2C(=O)c3cccc4cccc(c34)C2=O)nn1,> 57 µM (inactive)
11,Clc1ccc(CSc2nnc([C@@H]3CCCN3)o2)cc1,> 57 µM (inactive)
12,CCN1CCN(C(=O)c2ccccc2N(C)S(=O)(=O)c2ccc(C)cc2)CC1,> 57 µM (inactive)
13,COc1ccc(-c2cc3ccc(OCc4nn[nH]n4)cc3oc2=O)cc1,5.08 µM (active)
14,Cc1nc(NCc2ccccc2)c(C(N)=O)c2c1COC(C)(C)C2,> 25.6 µM (inactive)
15,O=C(O)c1ccc(NC(=O)c2cccs2)cc1,> 57 µM (inactive)
16,O=C(Nc1ncccn1)c1cccs1,> 57 µM (inactive)
17,O=S(=O)(/C=C/c1ccccc1)NCCc1ccccn1,> 57 µM (inactive)
18,O=C(CN1CCN(c2ccccn2)CC1)NCc1cccs1,> 57 µM (inactive)
19,CCOC(=O)c1cc2c(n(-c3ccc(C)cc3)c1=O)CCCC2=O,> 57 µM (inactive)
20,CCc1ccccc1NC(=O)CSc1nnc([C@@H](NC(=O)OC(C)(C)C)C(C)CC)o1 (stereo partly specified),> 57 µM (inactive)
21,COc1ccc2nc(N3CCCC(O)C3)c(C#N)cc2c1 (stereo unspecified),41.4 µM (inactive)

row,SMILES,Potency
1,COc1ccc(N=Cc2c(O)[nH]c3ccccc23)cc1OC,4.61 µM (active)
2,CN(C(=O)CSc1nnnn1-c1ccccc1)C1CCCCC1,> 57 µM (inactive)
3,COc1ccc2nc(NC(=O)c3ccc(Br)s3)sc2c1,> 11.4 µM (inactive)
4,Cc1nnc(SCC(N)=O)n1CC1CCCO1 (stereo unspecified),> 57 µM (inactive)
5,Cc1nn2c3cc(N4CCOCC4)ccc3nc2c2ccccc12,2.65 µM (active)
6,CCCC(=O)N1CCc2[nH]c3ccccc3c2C1,> 25.6 µM (inactive)
7,FC(F)(F)c1nnc2sc(-c3ccco3)nn12,> 57 µM (inactive)
8,C=CCc1cccc2cc(C(=O)N3CCN(C(=O)OCC)CC3)c(=O)oc12,> 57 µM (inactive)
9,CC(C(=O)O)N1C(=O)c2cccc3cccc1c23 (stereo unspecified),36.6 µM (inactive)
10,Cc1cccc(-c2noc(-c3ccc(F)cc3)n2)c1,10.4 µM (active)
11,Cc1ccc(C(=O)NCC2CCCO2)o1 (stereo unspecified),> 57 µM (inactive)
12,NC(=O)COc1ccc2c3c(c(=O)oc2c1)CCCCC3,> 57 µM (inactive)
13,CCOC(=O)C1CCN(c2ncnc3c2oc2ccc(Br)cc23)CC1,10.6 µM (active)
14,Cc1cc(NC(=O)CSc2nnc(-c3ccc(Cl)s3)o2)no1,> 57 µM (inactive)
15,COc1ccc(-c2nc(-c3ccccc3)no2)c(OC)c1,0.55 µM (active)
16,O=C(CN1CCN(C2CCCCC2)CC1)Nc1ccccc1N1CCCCC1,> 57 µM (inactive)
17,O=C(NCc1ccccn1)c1cc2ccccc2oc1=O,> 57 µM (inactive)
18,CCCCOc1ccc(C(C)(O)CCN2CCOCC2)cc1 (stereo unspecified),> 57 µM (inactive)
19,N#CC1=C(N)C(C#N)(C#N)[C@H](c2ccsc2)[C@H]2COCC=C12,> 57 µM (inactive)
20,N#Cc1nc(-c2ccc(OCc3ccccc3)cc2)oc1NCCCN1CCOCC1,1.88 µM (active)
21,COc1ccc2oc(C)c(NC(C)=O)c2c1,> 57 µM (inactive)

row,SMILES,Potency
1,COC(=O)c1ccc2c(c1)S(=O)(=O)NC(=NCCCN1CCOCC1)S2,> 57 µM (inactive)
2,O=c1c(F)cn(C2CCCO2)c(=O)n1Cc1ccccc1Cl (stereo unspecified),> 25.6 µM (inactive)
3,O=C(c1cccs1)N1CCC(c2nc3ccccc3s2)CC1,> 57 µM (inactive)
4,CCN(CC)CCCN1C(=O)C(=O)/C(=C(/O)c2c(C)nc3ccccn23)C1c1ccc(C)o1 (stereo unspecified),> 57 µM (inactive)
5,CNC(=O)C1CC(=O)N(Cc2ccc3c(c2)OCO3)C(=Nc2ccc(F)cc2)S1 (stereo unspecified),> 57 µM (inactive)
6,CCOC(=O)c1sc(NC(=O)c2cc(S(=O)(=O)N3CCOCC3)ccc2C)nc1C,> 57 µM (inactive)
7,CCN(Cc1cc2cc(C)ccc2[nH]c1=O)S(=O)(=O)c1ccccc1,> 57 µM (inactive)
8,CCC(=O)N(Cc1cc2cc(OC)ccc2[nH]c1=O)c1ccccc1C,> 57 µM (inactive)
9,Cn1c(=O)c2c(nc(N3CCCCCC3)n2CC(O)COc2ccc(Cl)cc2)n(C)c1=O (stereo unspecified),> 57 µM (inactive)
10,O=C(NCc1ccccc1)C1C(=O)N(Cc2ccccc2)C(=O)C1C1(O)CCCC1 (stereo unspecified),> 25.6 µM (inactive)
11,CCC12CN3CC(CC)(CN(C1)C31C(=O)N(C)c3ccc(C)cc31)C2=O (stereo unspecified),> 57 µM (inactive)
12,CCCCN(C)C(=O)C1CCN(Cc2ccccn2)CC1,> 57 µM (inactive)
13,CCOC(=O)c1cc(-c2nnc(-c3cc(OC)c(OC)c(OC)c3)o2)c(C)nc1C,> 57 µM (inactive)
14,Cc1cc(C)c2c(c1)cc(C)c1nnc(SCC(=O)Nc3cc(C)on3)n12,> 57 µM (inactive)
15,Fc1ccccc1OCCCCn1cncn1,> 57 µM (inactive)
16,Fc1ccc(-c2nnc3sc(-c4ccc5c(c4)OCO5)nn23)cc1,> 57 µM (inactive)
17,Cn1nnnc1SCc1cc(=O)[nH]c2ccccc12,> 57 µM (inactive)
18,CCn1c(CNC(=O)c2ccc(OC)c(OC)c2)nnc1SCC(=O)Nc1ccccc1,> 57 µM (inactive)
19,c1coc(-c2nc3nc4ccccc4n3nc2-c2ccco2)c1,> 57 µM (inactive)
